In all, about 340,000 compounds went through this assay and about 12,000 (3.5%) were called active. About 18% were inconclusive and are not listed. Calls follow the shape of the dose curve; as a rule, active = well fitted inhibition curve with a large enough effect; inconclusive = small, poorly fitted or top-dose-only effect, or another doubt; inactive = no such curve, though single readings can be large or run the other way. Shown is part of a subset that was picked to be rich in actives. Where a call stands in place of a potency, no number is given.
Experiment: qHTS Assay for Inhibitors of Hepatitis C Virus (HCV)
Settings: Huh7.5.1 HCVcc-Cre infection, luciferase reporter, 44 h; series mostly up to 41.8 µM
How it was run: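 HCVcc-Cre virus at an moi near 0.5 was added right after compound to cells cultured 4 h from seeding (1,000 cells/well). Luciferase activity was determined 44 h later, 15 min after substrate addition at RT.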
Potency is read from the fitted curve at half-maximal effect.

| Compound | Potency |
| --- | --- |
| O=C1N[C@H](Cc2ccccc2)C(=O)N[C@H]1Cc1cn(S(=O)(=O)c2ccccc2)c2ccccc12 | inactive |
| O=C(COC(=O)c1ccc(F)cc1)NCC1COc2ccccc2O1 (stereo not drawn) | inactive |
| Cc1ccc(SCC(=O)Nc2nncs2)cc1 | inactive |
| O=c1c2ccccc2nc2n1C(CSCc1cccc(C(F)(F)F)c1)CS2 (stereo not drawn) | 10 µM (active) |
| Cc1cc(C)cc(-c2nnc(SCC(=O)NC3CC3)o2)c1 | inactive |
| O=C(NCC1CCCO1)c1cc(-c2ccccc2)nc2ccccc12 (stereo not drawn) | inactive |
| CN(O)C(=S)c1ccccc1 | inactive |
| COc1cccc(N(CC(=O)Nc2cccc(N(C)S(C)(=O)=O)c2)S(C)(=O)=O)c1 | inactive |
| COc1ccc(C)cc1NC(=O)CSc1nc(SC)ns1 | 11.2 µM (active) |
| CC(=O)Cn1cnc2c(cnn2-c2ccccc2)c1=O | inactive |
| CC(=O)Nc1cccc(C(=O)Nc2nc(C)cs2)c1 | inactive |
| COc1ccc(-c2cc3ncccc3cn2)cc1 | inactive |
| N#CC1(NC(=O)COC(=O)CSc2ccc(F)cc2)CCCCC1 | inactive |
| O=C(OCc1cc(=O)n2ccsc2n1)C1(c2ccc(Cl)cc2)CC1 | inactive |
| O=C(O)Cc1ccc(NC(=O)Nc2cccc3ccccc23)cc1 | inactive |
| CC(=O)c1ccc(NC(=O)CSc2nc3ccccc3c(=O)n2CCCN2CCOCC2)cc1 | inactive |
| CCc1ccccc1OCC(=O)Nc1ccc(C)c(S(=O)(=O)N2CCCCCC2)c1 | 3.55 µM (active) |
| CCCOc1ccc(Cc2c(Cl)nc(SC)nc2NC)cc1 | 2.82 µM (active) |
| O=C(NCc1ccccc1Cl)C1CCCO1 (stereo not drawn) | inactive |
| O=C(NN=Cc1ccccc1O)NN=Cc1ccccc1O | 5.01 µM (active) |
| COc1ccc2nc(NC(=O)c3ccc(Br)s3)sc2c1 | inactive |
| O=C(COC(=O)c1cc[n+]([O-])cc1)Nc1ccc(Cl)c(C(F)(F)F)c1 | inactive |
| CC(C)(C)OC(=O)C[C@@H]1C/C=C\C[C@@H](CC(=O)N[C@H](CO)Cc2ccccc2)C(=O)NC[C@@H](c2ccccc2)OC1=O | inactive |
| COc1ccc(C(=O)Nc2ccc(NC(=O)C(C)C)nc2)cc1 | inactive |
| O=C(COC(=O)C1(c2ccc(F)cc2)CCCC1)N1CCNC1=O | inactive |

| Compound | Potency |
| --- | --- |
| Cc1cc(-c2cccs2)nc(-n2cccc2)n1 | 5.01 µM (active) |
| COC(=O)Cc1ccc(OCC(=O)NC2CCCC2)cc1 | inactive |
| CC(C)c1cc(C(N)=O)c(NC(=O)c2cccc(COc3ccc(Br)cc3)c2)s1 | 10 µM (active) |
| COc1ccccc1C(=O)Nc1ccc(OCC(=O)N2CCCCC2)cc1 | inactive |
| CCOc1ncccc1C(=O)Nc1ccc2c(c1)OCCO2 | inactive |
| N#C/C(=C/c1ccc(-c2ccccc2[N+](=O)[O-])o1)C(=O)NCCN1CCCCC1 | inactive |
| CCCCC/C=C/C1=CC(=O)C[C@H](c2ccc(Cl)cc2)C1 | inactive |
| COc1cccc(CNc2nc(C(F)(F)F)nc3ccccc23)c1 | 5.62 µM (active) |
| CN(CC(=O)Nc1ccc(N2CCOCC2)cc1)CC(=O)Nc1ccccc1[N+](=O)[O-] | inactive |
| Cc1ccc(C)c(N2CCN(C(=O)CCCCCn3c(=S)[nH]c4ccc(N5CCOCC5)cc4c3=O)CC2)c1 | 2.82 µM (active) |
| CN(C)C(=O)c1coc2nc3ccccc3nc12 | inactive |
| Cc1nn(-c2ccccc2)c(C)c1C(=O)OCC(=O)NC(=O)NC1CCCCC1 | inactive |
| COc1ccc2c(CC(=O)NNC(=O)c3ccccc3F)coc2c1 | inactive |
| Cc1ccc2c(c1)C1CN(C)CCC1N2C(=O)c1ccccc1NS(=O)(=O)c1ccc(F)cc1C (stereo not drawn) | inactive |
| CC(=O)c1c(C)[nH]c(C(=O)OCC(=O)NCCC(C)C)c1C | 11.2 µM (active) |
| O=C(CC1Sc2ccccc2NC1=O)NNc1ccc(Cl)c(Cl)c1 (stereo not drawn) | inactive |
| CCC(=O)Nc1ccc(C(=O)N2CCN(C(=O)c3ccco3)CC2)cc1 | inactive |
| COc1cc(OC)cc(C(=O)NNC(=O)CNC(=O)c2ccc(Br)o2)c1 | inactive |
| CCOC(=O)CCCNC(=O)CN1C(=O)NC(CCc2ccccc2)C1=O (stereo not drawn) | inactive |
| CC(C)Cc1nnc(N)s1 | inactive |
| Cc1ccccc1-n1nnc2c(=O)oc3ccccc3c21 | 35.5 µM (active) |
| COc1ccc(C(=O)Nc2nc(-c3ccc(S(=O)(=O)N4CCOCC4)cc3)cs2)cc1 | 35.5 µM (active) |
| CCOC(=O)CSc1nnc(-c2ccco2)n1C | inactive |
| CC(=O)OC1CCC2(C)C(=CCC3C4CC(=O)N(O)C(=O)C4(C)CCC32)C1 (stereo not drawn) | inactive |
| N#Cc1c(-c2ccccc2)nc(SCc2cccc(C(F)(F)F)c2)[nH]c1=O | inactive |

| Compound | Potency |
| --- | --- |
| CC(=O)Nc1cccc(NC(=O)c2ccc3c(c2)CCN3S(C)(=O)=O)c1 | inactive |
| COc1ccc(-n2nc3c(N4CCC(C(=O)NCc5ccccc5)CC4)nnc(C)c3c2C)cc1 | inactive |
| COc1ccc(C(=O)CN2C(=O)NC3(CCc4ccccc43)C2=O)c(OC)c1 (stereo not drawn) | inactive |
| O=C(COC(=O)c1ccc([N+](=O)[O-])o1)NC12CC3CC(CC(C3)C1)C2 | inactive |
| CSc1ncc(Sc2ccccc2)c(C(=O)O)n1 | inactive |
| COc1cc(CC(=O)NCc2cccs2)cc(OC)c1OC | inactive |
| CCNCCC(=O)N1c2ccccc2Sc2ccc(NC(=O)OCC)cc21 | 12.6 µM (active) |
| O=C(Nc1ccc(OC(F)(F)F)cc1)c1ccc2c(c1)no[n+]2[O-] | 31.6 µM (active) |
| Cc1cccc2sc(N(CCCN(C)C)C(=O)CCS(=O)(=O)c3ccccc3)nc12 | inactive |
| COc1ccc(CCC(=O)N2CCN(S(=O)(=O)c3ccc(OC)cc3)CC2)cc1 | inactive |
| N=c1n(CCc2ccccc2)c2ccccc2n1Cc1ccccc1F | 12.6 µM (active) |
| COc1ccc(C)cc1S(=O)(=O)NC1CCCCC1 | inactive |
| COc1cccc2sc(N(CCCN(C)C)C(=O)CCS(=O)(=O)c3ccccc3)nc12 | inactive |
| CN(C)CCCCCN(C)Cc1cc2ccccc2o1 | 3.16 µM (active) |
| COc1ccccc1OCCNC(=O)c1cc([N+](=O)[O-])cc([N+](=O)[O-])c1 | inactive |
| CO[C@@H]1[C@@H](OC(N)=O)[C@@H](O)C(Oc2ccc3c(O)c(NC(=O)c4ccc(O)c(CC=C(C)C)c4)c(=O)oc3c2C)OC1(C)C (stereo partly drawn) | inactive |
| Cc1ccc(Cc2cnc(NC(=O)/C(C#N)=C/c3ccc(-c4cccc([N+](=O)[O-])c4)o3)s2)cc1 | inactive |
| O=C(c1cccc(S(=O)(=O)N2CCCCCC2)c1)N1CCN(Cc2ccccc2)CC1 | inactive |
| Cc1ccnc(SCCn2c(Br)nc3c2c(=O)[nH]c(=O)n3C)n1 | inactive |
| COc1ccc(N2CCN(S(=O)(=O)c3ccc4c(c3)NC(=O)C(C)C(=O)N4)CC2)cc1 (stereo not drawn) | inactive |
| CSc1ncc(Cl)c(C(=O)Nc2cc(C)ccc2C)n1 | inactive |
| O=C(c1ccc2c(c1)N(Cc1ccc(F)cc1)C(=O)c1ccccc1S2(=O)=O)N1CCN(c2ccccn2)CC1 | 25.1 µM (active) |
| CCC(C)C1(C2CCCC2)NC(=O)NC1=O (stereo not drawn) | inactive |
| COc1ccc2c(C)cc3nnnn3c2c1 | inactive |
| C[C@H](OC(=O)n1ccnc1)[C@@H]1O[C@@]2(C)CCC[C@@H]1O2 | inactive |

| Compound | Potency |
| --- | --- |
| Cc1ccc(S(=O)(=O)c2ccc(Oc3ccccc3)cc2)cc1 | inactive |
| CCCCNCCS(=O)(=O)NCc1ccccc1 | inactive |
| Cc1nc(N)nc(Cl)c1CCC1OCCO1 | inactive |
| COc1ccc(S(=O)(=O)N2CCOCC2)cc1NC(=O)CSc1nnc(NC2CC2)s1 | inactive |
| CCOC(=O)CCC(NC(=O)c1ccc(CNc2nc3cc(C(F)(F)F)ccc3nc2C(=O)OCC)cc1)C(=O)OCC (stereo not drawn) | inactive |
| Cc1cc(/C=N/NC(=O)c2cccnc2)c(C)n1CC(C)C | inactive |
| O=C(Nc1ccc2c(c1)C(=O)OC2)Nc1cccc2ccccc12 | inactive |
| O=C(Nc1ccccc1-c1nnn(CC(=O)N2CCN(c3ccccc3)CC2)n1)c1cccs1 | 12.6 µM (active) |
| COc1ccc(NS(=O)(=O)c2ccc(C)c(C(=O)NCC(c3cccs3)N3CCOCC3)c2)cc1 (stereo not drawn) | inactive |
| CCCOc1ccc(C2=CSC3=NCCN23)cc1Cl | 11.2 µM (active) |
| COc1cc(NC(=S)NCc2ccco2)c(OC)cc1Cl | inactive |
| COc1ccc(C)cc1NC(=O)CSc1cccc[n+]1[O-] | inactive |
| O=C(NCC1CCCO1)c1ccc(S(=O)(=O)Nc2ccc(F)cc2)cc1 (stereo not drawn) | inactive |
| COc1cccc(CC(=NO)c2cccc(OC)c2)c1 | inactive |
| OCCN1CCN(CCO)C1=S | inactive |
| Cc1ccc([C@@H]2CC=C(C(=O)O)[C@H](c3cccc(Cl)c3)N2S(=O)(=O)c2ccc(C)cc2)cc1 | inactive |
| CCOC(=O)c1cnc2nc(SCc3ccccc3Cl)[nH]n2c1=O | inactive |
| COC(=O)[C@]1(C)N[C@H](c2ccc(-c3ccc(Cl)c(Cl)c3)cc2)[C@@H]2C(=O)N(C)C(=O)[C@@H]21 | inactive |
| Cc1noc(C)c1NC(=O)Nc1cccc2c1O[C@H](CN(C)S(=O)(=O)c1c(C)noc1C)[C@@H](C)CN([C@H](C)CO)C2=O | inactive |
| Cc1cccc(C)c1NC(=O)COC(=O)c1c(C)nn(-c2ccccc2)c1C | inactive |
| c1ccc(-c2nc(NCc3ccco3)c3ccccc3n2)cc1 | 10 µM (active) |
| COc1ccccc1N1CCN(c2nc(C)cc(=O)[nH]2)CC1 | inactive |
| COc1cccc(NS(=O)(=O)c2ccc(-c3coc(C)n3)cc2)c1 | inactive |

Reference: PubChem BioAssay AID651820 (National Center for Advancing Translational Sciences (NCATS), 2012)
